Results from PubChem BioAssay (NCI).
About 83,000 compounds went through this panel and 20% of them were active in at least one assay; those are over-represented in the sample as a whole.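 Method: cells in 96-well plates; compound added at one concentration; 48 h incubation; percent growth measured; values under 10 scored active.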 Unmarked numbers belong to inactive results. Active and inactive are the calls of the source.

Experiments:
Experiment in all cases: NCI-60 one-dose screen, 48 h (100 = growth as untreated, 0 = no growth, -100 = all killed)
NCI-H23 lung = conditions: 10 µM unless noted
NCI-H226 lung = conditions: 10 µM unless noted
NCI-H322M lung = conditions: 10 µM unless noted
HOP-62 NSCLC = conditions: 10 µM unless noted
NCI-H460 lung = conditions: 10 µM unless noted
HOP-92 NSCLC = conditions: 10 µM unless noted
NCI-H522 lung = conditions: 10 µM
786-0 renal = conditions: 10 µM unless noted
COLO 205 colon = conditions: 10 µM unless noted
A549/ATCC NSCLC = conditions: 10 µM unless noted

Row | SMILES | growth (NCI-H23 lung) | growth (NCI-H226 lung) | growth (NCI-H322M lung) [%] | growth (HOP-62 NSCLC) | growth (NCI-H460 lung) | growth (HOP-92 NSCLC) | growth (NCI-H522 lung) | growth (786-0 renal) | growth (COLO 205 colon) | growth (A549/ATCC NSCLC) [%]
1 | COc1cc(/C=N/OC(=O)Nc2ccccc2)cc(OC)c1OC | 107% | 96% | 92.2 | 93.9% | 109% | 74.6% | 86.2% | 103% | 107% | –
2 | O=[N+]([O-])c1cc([N+](=O)[O-])c(N2CCCC2)cc1NN=C(c1ccc(O)cc1)c1ccc(O)cc1 | 9.44% (active) | 94.8% | 91.7 | 23.3% | 9.13% (active) | 87.7% | -42% (active) | 0.661% (active) | 30.6% | –
3 | C=CCNC(=O)/C(=C/c1cccc([N+](=O)[O-])c1)NC(=O)c1ccccc1 | 98.6% | 90.5% | 107 | 92.4% | 111% | 91.9% | 97.5% | 84.7% | 120% | –
4 | CCCCc1n(Cc2ccc3ccccc3c2)cc[n+]1Cc1ccc2ccccc2c1 | -23.8% (active) | -0.475% (active) | 23.3 | -2.71% (active) | -13.1% (active) | -38.2% (active) | – | -18.4% (active) | -77.1% (active) | 29.8
5 | COC(=O)C1CCN(S(=O)(=O)c2ccc(-c3ccccc3)cc2)CC1 | 97.7% | 93.3% | 116 | 113% | 110% | 86.8% | 99.8% | 113% | 108% | –
